Reference: PubChem BioAssay (NCATS)
Records with an inconclusive call do not appear. The source made the active and inactive calls. Calls follow the shape of the dose curve; as a rule, active = well fitted curve in the direction sought with a large enough effect; inconclusive = small, poorly fitted or top-dose-only effect, or another doubt; inactive = no such curve, though single readings can be large; an effect the other way counts as inactive or inconclusive.

Legend:
[1] = qHTS to identify inhibitors of the type 1 interferon - major histocompatibility complex class I in skeletal muscle: primary screen against the NCATS LOPAC collection (AID 1347405);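 also: lytic HiBiT luminescence reporting HLA-B protein level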
Outline: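 Immortalized human C25cl48 myoblasts with HiBiT knocked into endogenous HLA-B*08:01 were stimulated with 4.0 ng/ml IFN-beta and given compounds in a 7-point, 1:4.3 titration from 46 uM final; after 24 hrs, lytic HiBiT luminescence was read.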

[2] = qHTS for inhibitors of adenylyl cyclases using a fission yeast platform: a pilot screen against the NCATS LOPAC library (AID 1347410)
Outline: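 Inhibition of GNAS-stimulated AC9 activity in S. pombe was inferred from derepression of a PKA-repressed fbp1-GFP reporter, measured as cytometric fluorescence after 18 h at 30C with compounds at up to 57 µM.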

[3] = Validation qHTS assay for inhibitors of Activation Induced Cytidine Deaminase (AID): UDG Counterscreen signal (AID 1347427)
Outline: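 Counterscreen read of UDG activity (2 U/mL, 4/3x) in the FRET deamination format with AID (1 uM, 4/3x), DJC20/DJC23 substrates (250 nM, 4x), 4 h at room temperature. NaOH stop, fluorescence at 560 ex/665 em.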

[4] = molecular target: Single-stranded DNA cytosine deaminase (Homo sapiens) (UniProt Q9GZX7); assay: Validation qHTS assay for inhibitors of Activation Induced Cytidine Deaminase (AID): AID signal (AID 1347429)
Outline: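 AID and UDG were combined and compounds added at final up to 114 uM, then DJC20/DJC23 FRET substrate was added for 4 hr at room temperature. NaOH was then added for 30 min before fluorescence was read at 540/590 nm.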

[5] = Primary qHTS for inhibitors of La Crosse Virus (LACV) - induced cell death in SH-SY5Y cells (AID 1508616);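 also: top concentration of the series differs between compounds; higher means more rescue of cells from virus-induced death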
Outline: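 Luminescent ATP readout (ATPLite 1step, 5 min room temperature) measured rescue from LACV-induced death after 6 days of infection at 0.01 MOI; normalized to infected DMSO wells and uninfected DMSO wells.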

[6] = molecular target: Calcium and integrin-binding protein 1 (Homo sapiens) (UniProt Q99828); assay: Validation qHTS for Identification of Calcium Integrin Binding protein 1 (CIB1) Competitor (AID 1508618)
Outline: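 Fluorescence polarization with 1 uM CIB1-GST and 100 nM FITC-alphaIIb peptide in HEPES pH 7.4, NaCl, 5 mM CaCl2, Tween20. Compounds at up to 114 uM final, preincubated with protein 15 min; read after 15 min more at RT.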

[7] = Primary qHTS for small molecule stabilizers of the endoplasmic reticulum resident proteome: Secreted ER Calcium Modulated Protein (SERCaMP) assay (AID 1508630)
Outline: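 GLuc-SERCaMP-expressing SH-SY5Y cells, pretreated 16 h with compound, are challenged with thapsigargin to empty ER calcium stores; after 4 h, coelenterazine is added directly to the medium and luminescence is imaged.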

[8] = molecular target: Papain (Carica papaya) (UniProt P00784); assay: Primary qHTS assay for inhibitors of the protease papain (AID 1645873);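 also: papain turnover of Z-FR-AMC read as the AMC fluorescence gain over 10 min; series mostly up to about 50 µM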

Measured: Potency

Sequence of Calcium and integrin-binding protein 1 (Homo sapiens) (Q99828 whole entry, looked up): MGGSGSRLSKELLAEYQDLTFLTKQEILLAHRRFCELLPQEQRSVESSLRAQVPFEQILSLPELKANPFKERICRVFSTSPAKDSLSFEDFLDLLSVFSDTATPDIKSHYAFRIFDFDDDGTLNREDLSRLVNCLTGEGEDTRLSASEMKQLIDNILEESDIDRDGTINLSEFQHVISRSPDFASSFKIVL
Sequence of Papain (Carica papaya) (P00784 whole entry, looked up): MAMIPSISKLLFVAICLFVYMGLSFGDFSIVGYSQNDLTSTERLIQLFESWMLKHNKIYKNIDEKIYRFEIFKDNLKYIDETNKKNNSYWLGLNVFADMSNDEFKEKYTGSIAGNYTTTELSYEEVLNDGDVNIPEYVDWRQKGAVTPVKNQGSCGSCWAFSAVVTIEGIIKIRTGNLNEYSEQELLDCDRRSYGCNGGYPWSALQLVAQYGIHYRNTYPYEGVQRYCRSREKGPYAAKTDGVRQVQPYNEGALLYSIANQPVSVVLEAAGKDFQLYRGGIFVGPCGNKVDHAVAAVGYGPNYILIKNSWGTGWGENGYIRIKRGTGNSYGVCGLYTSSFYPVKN
Sequence of Single-stranded DNA cytosine deaminase (Homo sapiens) (Q9GZX7 whole entry, looked up): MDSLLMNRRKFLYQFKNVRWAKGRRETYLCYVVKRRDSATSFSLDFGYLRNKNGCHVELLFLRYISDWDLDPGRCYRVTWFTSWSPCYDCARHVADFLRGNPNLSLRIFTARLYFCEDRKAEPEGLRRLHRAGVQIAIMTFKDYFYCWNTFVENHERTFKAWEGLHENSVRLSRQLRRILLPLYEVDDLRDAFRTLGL

CC1CNCCN1S(=O)(=O)c1cccc2cnccc12 (configuration not stated)
inactive: [1] | [2] | [3] | [4] | [5] | [6] | [7] | [8]

CC(C)NCC(O)COc1ccc(CC(N)=O)cc1 (configuration not stated)
inactive: [1] | [2] | [3] | [4] | [5] | [6] | [7] | [8]

COc1ccccc1N1CCN(CCCCN2C(=O)c3ccccc3C2=O)CC1
inactive: [1] | [2] | [3] | [4] | [5] | [6] | [7] | [8]

CC[N+](CC)(CC)CC(=O)Nc1c(C)cccc1C
inactive: [1] | [2] | [3] | [4] | [5] | [6] | [7] | [8]

NC(=O)c1ccccc1
inactive: [1] | [2] | [3] | [4] | [5] | [6] | [7] | [8]

CCC(=O)N1CCN(C(=O)c2ccccc2)CC1
inactive: [1] | [2] | [3] | [4] | [5] | [6] | [8]

N[C@@H](Cc1ccc(O)c(I)c1)C(=O)O
inactive: [1] | [2] | [3] | [4] | [5] | [6] | [7] | [8]

CC(C)Cn1c(=O)n(C)c(=O)c2[nH]cnc21
inactive: [1] | [2] | [3] | [4] | [5] | [6] | [7] | [8]

Cc1nc(N=Nc2ccc(C(=O)O)cc2)c(COP(=O)(O)O)c(C=O)c1O
inactive: [1] | [2] | [3] | [4] | [5] | [6] | [7] | [8]

CSc1nc(N)c2ncn([C@@H]3O[C@H](COP(=O)(O)OP(=O)(O)O)C(O)[C@H]3O)c2n1 (some centres not stated)
inactive: [1] | [2] | [3] | [4] | [5] | [6] | [7] | [8]

O=C(O)C1CCNCC1
inactive: [1] | [2] | [3] | [4] | [5] | [6] | [8]

C=CCN1CCc2cc(O)c(O)cc2C(c2ccccc2)C1 (configuration not stated)
inactive: [1] | [2] | [3] | [4] | [5] | [6] | [7] | [8]

COc1ccccc1N1CCN(CCCNc2c(C)c(=O)n(C)c(=O)n2C)CC1
inactive: [1] | [2] | [3] | [4] | [5] | [6] | [7] | [8]

NOCC(=O)O
inactive: [1] | [2] | [3] | [4] | [5] | [6] | [8]

COc1ccccc1N1CCN(CCN(C(=O)c2ccc(F)cc2)c2ccccn2)CC1
inactive: [1] | [2] | [3] | [4] | [5] | [6] | [8]

c1ccc(C2CN3CCSC3=N2)cc1 (configuration not stated)
inactive: [1] | [2] | [3] | [4] | [5] | [6] | [8]

N=C(N)c1ccccc1
inactive: [1] | [2] | [3] | [4] | [5] | [6] | [8]

NC(Cc1cccc(-c2ccccc2CP(=O)(O)O)c1)C(=O)O (configuration not stated)
inactive: [1] | [2] | [3] | [4] | [5] | [6] | [8]

c1ccc(C(NCCNC(c2ccccc2)c2ccccc2)c2ccccc2)cc1
inactive: [1] | [2] | [3] | [4] | [5] | [6] | [8]

COc1ccc(-c2ccc(N)[n+](CCCC(=O)O)n2)cc1
inactive: [1] | [2] | [3] | [4] | [5] | [6] | [8]

C#CC(N)CCC(=O)O (configuration not stated)
inactive: [1] | [2] | [3] | [4] | [5] | [6] | [8]

NCCCCN
inactive: [1] | [2] | [3] | [4] | [5] | [6] | [8]

CCCCS(=N)(=O)CC[C@H](N)C(=O)O (some centres not stated)
inactive: [1] | [2] | [3] | [4] | [5] | [6] | [8]

C=C1C[C@@]23CC[C@H]4[C@@](C)(CCC[C@@]4(C)C(=O)OC4OC(CO)C(O)C(O)C4O)[C@@H]2CC[C@]1(OC1OC(CO)C(O)C(O)C1OC1OC(CO)C(O)C(O)C1O)C3 (some centres not stated)
inactive: [1] | [2] | [3] | [4] | [5] | [6] | [8]

OC[C@H]1O[C@H](n2cnc3c(N[C@H]4CCC[C@@H]4O)ncnc32)[C@H](O)[C@@H]1O
inactive: [1] | [2] | [3] | [4] | [5] | [6] | [8]

N=C(N)c1ccc(N)cc1
inactive: [1] | [2] | [3] | [4] | [5] | [6] | [8]

Oc1ccc(Cn2cc[nH]c2=S)cc1
inactive: [1] | [2] | [3] | [4] | [5] | [6] | [8]

COc1cc2c(CCNC(C)=O)c[nH]c2cc1O
inactive: [1] | [2] | [3] | [4] | [5] | [6] | [8]
